Molecules are shown by their SMILES. Values joined by “and” are separate entries in the source; they are usually repeats but may differ in a detail not shown here. Equal values may be shown once. Hit rate of the full screen: of about 650,000 compounds, about 6,800 (1%) were called active. No stated cut-off is given here; in the data, active means activation above about 4.9%; inactive means the rest. The full list was thinned out, with actives kept by preference. More than one record can exist for a structure, and the calls need not agree.

Here are results for 58 compounds from PubChem BioAssay AID1508602 (The Scripps Research Institute Molecular Screening Center, 2020).

G-protein coupled receptor 151 (Homo sapiens), sequence (Q8TDV0 whole entry, looked up): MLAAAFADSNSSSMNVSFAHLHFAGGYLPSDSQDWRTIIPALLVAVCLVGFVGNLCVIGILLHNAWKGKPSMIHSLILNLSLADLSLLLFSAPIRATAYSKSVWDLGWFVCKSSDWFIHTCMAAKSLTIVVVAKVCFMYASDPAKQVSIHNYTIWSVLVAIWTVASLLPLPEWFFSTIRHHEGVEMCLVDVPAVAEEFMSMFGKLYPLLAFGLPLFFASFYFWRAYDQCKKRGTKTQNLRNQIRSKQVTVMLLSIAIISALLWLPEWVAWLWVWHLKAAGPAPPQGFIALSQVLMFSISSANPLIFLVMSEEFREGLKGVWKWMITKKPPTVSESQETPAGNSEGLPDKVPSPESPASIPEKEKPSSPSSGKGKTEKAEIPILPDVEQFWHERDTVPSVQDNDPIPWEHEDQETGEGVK

The test concerns the target G-protein coupled receptor 151 (Homo sapiens) (UniProt Q8TDV0). As to the kind of experiment: activators of human GPR151, primary screen, cell-based, PathHunter beta-arrestin, luminescence (AID 1508602).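 Further: 0% = median of compound wells and 100% = cells with positive control.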 To be noted: PathHunter beta-arrestin GPR151 cells, at 11.2 µM, stronger effect = higher value.
`Cc1ccc(-c2nc(CCNC(=O)c3cccs3)cs2)cc1`: the activation is -1.14% (inactive).

For the compound `COc1ccc(C(=O)Nc2c(C)n(C)n(-c3ccccc3)c2=O)c(OC)c1OC`, the activation is 0.96% (inactive).

Turning to `Nc1nc(NC(=O)/C=C/c2ccccc2)nn1-c1ccccc1`, the activation was 0.0795% (inactive).

As to `O=C(Nc1nc2ccccc2[nH]1)c1cc(Cl)ccc1Cl`, the activation was -5.18% (inactive).

In the case of `COc1ccc(C(=O)C2CCN(CC(N)=O)CC2)cc1`, the activation is -1.68% (inactive).

For the compound `c1cnc(N2CCN(Cc3cccc4ccccc34)CC2)nc1`, the activation is 0.32% (inactive).

Take `C#CCOc1ccc(Br)cc1/C=C1\NC(=S)N(C)C1=O`: the activation is 5.86% (active).

On to `O=C1/C(=C\c2ccccc2)C(N2CCOCC2)=NN1c1ccc([N+](=O)[O-])cc1`, for which the activation was 6.57% (active).

For `CCCCOc1ccccc1CNCC`, the activation was 6.95% (active).

With `COc1cc([N+](=O)[O-])ccc1NC(=S)NCc1cc(C)n(C)n1`, the activation was 6.53% (active).

In the case of `Cc1ccc(C)c(NC(=O)CN2CCOCC2)c1`, the activation was -1.34% (inactive).

`FC(F)Oc1ccccc1C1C=C(c2ccc(Cl)cc2)Nc2nnnn21` (stereo not drawn): the activation is -0.0148% (inactive).

For `O=C(Cc1ccccc1)N/N=C/c1ccc([N+](=O)[O-])cc1`, the activation was -0.27% (inactive).

Turning to `CCC1(c2ccc(Cl)cc2Cl)NC(=S)N(c2ccc(C)c(C)c2)N1` (stereo not drawn), the activation is 6.17% (active).

Regarding `Cc1cn2c3c(=O)n(Cc4ccccc4)c(=O)n(C)c3nc2n1C`, the activation was 0.103% (inactive).

`COc1cc(-c2cc(-c3ccccc3)nc3sc(C(=O)O)c(N)c23)cc(OC)c1OC`: the activation is 0.0436% (inactive).

Consider `COc1cccc(-c2ccccc2NC(=O)C2CCN(C3CCOCC3)CC2)c1`, for which the activation is 0.21% (inactive).

With `CCOC(=O)c1c(C)oc2c(Br)cc3oc(=O)c(C(=O)CC)cc3c12`, the activation is -0.749% (inactive).

On to `O=C(NC(=S)Nc1ccc(-c2nc3ncccc3o2)cc1)c1ccc(I)cc1`, for which the activation was -0.544% (inactive).

For the compound `O=C(O)c1c(CNC2CCCCC2)c2ccccc2n1Cc1ccc(Cl)cc1`, the activation was -0.235% (inactive).

`CCOC(=O)C1=C(c2ccccc2)S/C(=C2/C(=S)C(C)(C)N(C(C)=O)c3cc(C)c(C)cc32)S1`: the activation was 1.9% (inactive).

`COc1ccc(F)c(CC2(CCC(=O)N(CCO)Cc3ccccc3)CCC(=O)N2)c1` (stereo not drawn): the activation was -0.346% (inactive).

With `Cc1cc2[nH]c(=O)c(=O)[nH]c2cc1S(=O)(=O)Nc1ccc(Br)cc1F`, the activation is 1.29% (inactive).

With `COc1ccc(C=C(C#N)C#N)c(CSc2ccccn2)c1`, the activation is 5.44% (active).

Consider `CC(=O)Nc1ccc(NC(=O)c2ccc3nc(Br)sc3c2)cc1`, for which the activation was 6.16% (active).

Turning to `CCCCN(C)C(=O)C1(c2ccc(OC)cc2)CCOCC1`, the activation is 0.343% (inactive).

Turning to `O=C(Cn1c(=S)nc2ccccn21)N1CCc2ccccc2C1`, the activation is 7.33% (active).

On to `Cc1ccc(S(=O)(=O)NCc2csc(-c3ccccc3)n2)cc1`, for which the activation is 4.76% (inactive).

`CCOC(=O)c1cc2cc(-c3c(C)oc4cc(OC(C)=O)ccc4c3=O)ccc2o1`: the activation was 6.66% (active).

As for `CCCC1=C(C(=O)OCC)C(c2ccc(O)c(OC)c2)C(C#N)=C(N)O1` (stereo not drawn), the activation was 2.22% (inactive).

As for `CC(C)(C)C1(O)CCN2C[C@H]3c4ccccc4CCc4cccc(c43)[C@@H]2C1` (stereo partly drawn), the activation was 7.83% (active) and 3.25% (inactive).

Take `COc1ccc(NC(=O)c2ccc(C(=O)Nc3ccc(OC)cc3)cc2)cc1`: the activation is -0.694% (inactive).

On to `CNC(=O)c1c(NC(=O)c2cccc(OC)c2)sc2c1CCC2`, for which the activation was -0.776% (inactive).

Turning to `Cc1csc(NC(=O)CSc2nnc(Cc3cccn3C)n2-c2ccccc2)n1`, the activation is 0.245% (inactive).

Turning to `Cc1ccnc(-n2c(=O)c3cc4c(=O)n(-c5cc(C)ccn5)c(=O)c4cc3c2=O)c1`, the activation was -0.463% (inactive).

With `O=C(Cn1c(=O)n(Cc2ccc3c(c2)OCO3)c(=O)c2cccnc21)Nc1ccc(F)cc1`, the activation was -0.979% (inactive).

`Cc1cc(NC(=O)CSc2nc(=O)cc(N)n2-c2ccc(F)cc2)no1`: the activation was -0.189% (inactive).

`COc1ccc(OCC(=O)NCC(F)(F)F)c([N+](=O)[O-])c1`: the activation was 1.07% (inactive).

On to `Cc1ccc(CN2CCOCC2)c(C)c1`, for which the activation was 0.704% (inactive).

Turning to `Nc1cc(Cl)ccc1C(=O)OCC(=O)Nc1ccc(N2CCCCC2)cc1`, the activation is 2.3% (inactive).

Consider `Cc1ccc[n+](-c2ncnc(N)c2[N+](=O)[O-])c1`, for which the activation is 6.28% (active).

In the case of `CC(C)(C)c1ccc(OCCNC(=S)NC(=O)c2cncc(Br)c2)cc1`, the activation is 0.8% (inactive).

In the case of `O=C(Cc1ccccc1)N1CCCc2ccccc21`, the activation was 0.472% (inactive).

Take `CC1=NOC(=O)/C1=C/c1ccc(-c2cc(C)c(C)cc2[N+](=O)[O-])o1`: the activation was 0.0267% (inactive).

In the case of `c1ccc(CNc2nc(Nc3ccc(N4CCOCC4)cc3)nc3c2ncn3-c2ccccc2)cc1`, the activation was 1.12% (inactive).

For `O=C(Nc1ccc2c(c1)OCO2)C(c1ccccc1)N(Cc1ccccc1)Cc1ccccc1` (stereo not drawn), the activation was -0.714% (inactive).

For the compound `Cc1ccc(C2=NN(C(=O)CCC(=O)O)C(c3ccc(C)cc3)C2)cc1` (stereo not drawn), the activation is -1.19% (inactive).

With `O=C(NNC(=O)C1CCCN(S(=O)(=O)c2cccc(Cl)c2)C1)C1CC1` (stereo not drawn), the activation is 0.674% (inactive).

In the case of `CC1=C(C(=O)Nc2ccccc2C(F)(F)F)C(c2ccccn2)C2=C(CC(C)(C)CC2=O)N1` (stereo not drawn), the activation is 0.421% (inactive).

Turning to `O=C(N/N=C/c1cc(Cl)ccc1O)c1cc(-c2ccccc2)n[nH]1`, the activation is 5.58% (active).

`COc1ccc(N2CCN(C(=O)c3ccc(Cn4c(=S)[nH]c5ccc(Br)cc5c4=O)cc3)CC2)cc1`: the activation was -0.211% (inactive).

For `COc1ccccc1NC(=O)NCc1nc(-c2ccc(OC)c(OC)c2)no1`, the activation was 7.48% (active).

With `Cc1ccc(NC(=O)CSc2nc3cc4c(cc3cc2C#N)OCCO4)cc1`, the activation is -1.17% (inactive).

In the case of `CCOc1ccc(-c2nn(-c3ccccc3)cc2C2C(C(=O)OCc3ccccc3)=C(C)NC(C)=C2C(=O)OCc2ccccc2)cc1`, the activation was 1.89% (inactive).

Turning to `CCn1c(C(CC(C)C)NC(=O)C2CC2)nc2cccnc21` (stereo not drawn), the activation is -0.148% (inactive).

`CC(NS(=O)(=O)c1ccc([N+](=O)[O-])cc1)C(=O)N/N=C/c1ccc(O)cc1` (stereo not drawn): the activation is 0.173% (inactive).

Regarding `C#CCN1C(=O)S/C(=C/c2cc(Cl)c(O)c(OC)c2)C1=O`, the activation is 2.53% (inactive).

Consider `CCOc1cc(C2C3=C(CCCC3=O)NC3=C2C(=O)CCC3)ccc1OCc1ccc(F)cc1`, for which the activation is -0.184% (inactive).
